Some test systems named below: NCI-H23 lung; NCI-H226 lung; NCI-H322M lung; HOP-62 NSCLC; NCI-H460 lung; HOP-92 NSCLC; NCI-H522 lung; A549/ATCC NSCLC; 786-0 renal; COLO 205 colon; DU-145 prostate; K-562 leukemia; MALME-3M melanoma; MDA-MB-231 breast; RXF 393 renal; SF-268 CNS; SF-295 CNS; SF-539 CNS; UACC-257 melanoma; M14 melanoma.
Holding throughout (test): NCI-60 one-dose screen, 48 h (100 = growth as untreated, 0 = no growth, -100 = all killed)
Holding throughout (settings): 10 µM unless noted

The structures appear in SMILES notation. About 83,000 compounds went through this panel and 20% of them were active in at least one assay; those are over-represented in the sample as a whole.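 Values shown are percent growth following 48 h exposure of cells in 96-well plates to a single concentration of compound; below 10 was considered active.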 Unmarked numbers belong to inactive results. Active and inactive are the calls of the source.

With `C#CCOC(=O)C(N)CSSCC(N)C(=O)O` (stereo not given), the growth in the test with NCI-H23 lung was 103%; in the test on NCI-H226 lung it was 112%; in the test with NCI-H322M lung, 91.2%; in the test on HOP-62 NSCLC, 94.9%; with NCI-H460 lung, 90.4%; in the test with HOP-92 NSCLC, 97.5%. The growth in the test with NCI-H522 lung is 86.1%; with A549/ATCC NSCLC, 98.2%; in the test on 786-0 renal it was 100%; with COLO 205 colon, 104%; in the test on DU-145 prostate, 119%; in the test on K-562 leukemia, 108%. For the same compound, the growth was 95.6% in the test with MALME-3M melanoma; 105% in the test with MDA-MB-231 breast; 114% in the test with RXF 393 renal; 100% in the test with SF-268 CNS; 103% in the test on SF-295 CNS; 90.8% with SF-539 CNS. Further, the growth with UACC-257 melanoma is 104%; with M14 melanoma, 100%.
In the case of `Cn1cc(-c2csc(-c3cn(C)c4ccc(F)cc34)n2)c2cnccc21`, the growth is 75.7% in the test with NCI-H23 lung; 68.5% with NCI-H226 lung; 21.9% in the test with NCI-H322M lung; -70.9% (active) in the test on HOP-62 NSCLC; -73.8% (active) in the test on NCI-H460 lung; 70.8% with HOP-92 NSCLC. The growth in the test on NCI-H522 lung is -76% (active); in the test with A549/ATCC NSCLC, 1.42% (active); in the test on 786-0 renal it was -91.6% (active); in the test with COLO 205 colon, -80.1% (active); with DU-145 prostate, -6.44% (active); with K-562 leukemia, -60.3% (active). For the same compound, the growth with MALME-3M melanoma is -92.5% (active); in the test with MDA-MB-231 breast, -33.1% (active); in the test on RXF 393 renal, -85.5% (active); with SF-268 CNS it was -60.3% (active); with SF-295 CNS, -81.1% (active); in the test with SF-539 CNS, -92.5% (active). Also, the growth with UACC-257 melanoma was -73.1% (active); in the test on M14 melanoma, -80% (active).
Consider `O=C(NC1CCCCCC1)c1ccc2c(=O)n3c(nc2c1)CCCCC3`, for which the growth with NCI-H23 lung was 97.7%; in the test on NCI-H226 lung it was 106%; in the test on NCI-H322M lung it was 90.7%; with HOP-62 NSCLC, 99.2%; with NCI-H460 lung it was 101%; with HOP-92 NSCLC, 84.6%. Moreover, the growth with NCI-H522 lung was 103%; with A549/ATCC NSCLC, 97%; in the test on 786-0 renal, 106%; with COLO 205 colon, 102%; with DU-145 prostate, 94.3%; in the test on K-562 leukemia, 89%. The growth was 91.1% in the test with MALME-3M melanoma; 100% in the test on MDA-MB-231 breast; 105% in the test on RXF 393 renal; 110% in the test on SF-268 CNS; 116% in the test on SF-295 CNS; 89.2% in the test on SF-539 CNS. Also, the growth with UACC-257 melanoma is 112%; in the test on M14 melanoma, 110%.
For `CCOC(=O)c1c(N)sc2cc(O)ccc12`, the growth is 95.2% in the test on NCI-H23 lung; 110% with NCI-H226 lung; 91.1% with NCI-H322M lung; 104% in the test on HOP-62 NSCLC; 112% in the test with NCI-H460 lung; 121% with HOP-92 NSCLC. Moreover, the growth in the test with NCI-H522 lung is 80%; with A549/ATCC NSCLC it was 99.7%; in the test on 786-0 renal it was 104%; in the test with COLO 205 colon it was 112%; in the test on DU-145 prostate, 89.2%; with K-562 leukemia, 89.9%. Further, the growth was 118% in the test on MALME-3M melanoma; 106% in the test with MDA-MB-231 breast; 115% with RXF 393 renal; 105% with SF-268 CNS; 96.3% with SF-295 CNS; 106% in the test on SF-539 CNS. Besides, the growth with UACC-257 melanoma is 115%; with M14 melanoma, 108%.
Consider `O=c1[nH]c(CN2CCN(c3ccccc3)CC2)nc2c(Br)cc(Br)cc12`, for which the growth in the test on NCI-H23 lung was 98.4%; in the test on NCI-H226 lung, 93.4%; with NCI-H322M lung it was 112%; in the test on HOP-62 NSCLC, 101%; in the test on NCI-H460 lung, 100%; in the test on HOP-92 NSCLC, 131%. In addition, the growth was 103% in the test on NCI-H522 lung; 101% in the test with A549/ATCC NSCLC; 103% in the test with 786-0 renal; 104% in the test on COLO 205 colon; 114% with DU-145 prostate; 97.6% in the test on K-562 leukemia. Moreover, the growth in the test with MALME-3M melanoma was 109%; in the test with MDA-MB-231 breast, 115%; in the test with RXF 393 renal, 101%; in the test on SF-268 CNS, 108%; in the test on SF-295 CNS, 91.8%; in the test with SF-539 CNS, 111%. The growth with UACC-257 melanoma was 96.2%; in the test on M14 melanoma, 113%.
`CC(=O)O[C@H]1CC[C@@]2(C)C(=CC[C@@H]3[C@@H]2CC[C@]2(C)C(Cl)=C(c4nc5ccc(Cl)cn5c4NC(C)(C)C)C[C@@H]32)C1`: the growth with NCI-H23 lung was 88.1%; with NCI-H226 lung, 92.3%; in the test on NCI-H322M lung it was 96.1%; in the test with HOP-62 NSCLC, 90.8%; in the test on NCI-H460 lung, 99.9%; in the test on HOP-92 NSCLC, 15.6%. The growth in the test on NCI-H522 lung was 86.8%; in the test on A549/ATCC NSCLC, 89.5%; in the test with 786-0 renal, 85%; with COLO 205 colon, 103%; with DU-145 prostate, 95.8%; in the test with K-562 leukemia it was 85.4%. Also, the growth is 66.7% with MALME-3M melanoma; 87.5% in the test on MDA-MB-231 breast; 90.1% in the test with RXF 393 renal; 101% in the test on SF-268 CNS; 93.2% in the test on SF-295 CNS; 97.6% with SF-539 CNS. Besides, the growth with UACC-257 melanoma is 98.9%; in the test on M14 melanoma it was 93.1%.
Take `C=CC(=O)NCc1cccc(Nc2ncc(Br)c(NCCCNC(=O)C3CCC3)n2)c1`: the growth in the test with NCI-H23 lung was -37% (active); with NCI-H226 lung it was -0.669% (active); in the test on NCI-H322M lung, -13.1% (active); in the test on HOP-62 NSCLC it was -26.9% (active); with NCI-H460 lung, -41.9% (active); with HOP-92 NSCLC, -11.5% (active). In addition, the growth with NCI-H522 lung was -38.8% (active); with A549/ATCC NSCLC, -9.64% (active); in the test on 786-0 renal it was -35.2% (active); in the test with COLO 205 colon it was -25.7% (active); with DU-145 prostate it was 9.47% (active); with K-562 leukemia it was 9.33% (active). Besides, the growth is -23.2% (active) in the test with MALME-3M melanoma; -26% (active) in the test with MDA-MB-231 breast; -74.6% (active) in the test on RXF 393 renal; -29.4% (active) in the test on SF-268 CNS; 2.75% (active) in the test with SF-295 CNS; -68% (active) in the test with SF-539 CNS. Further, the growth was 0.107% (active) in the test with UACC-257 melanoma and -31% (active) with M14 melanoma.

The values are drawn from PubChem BioAssay (NCI).
